High-throughput results from PubChem.
Shown are actives, neighbours in structure and some others; about 2.3% of the full set was active somewhere.
TDP43 rescue – qHTS of TDP-43 Inhibitors. Potency, µM (series often up to 46.1 µM), actives largely listed as activators. TDP-43 expressing yeast growth rescue, BacTiter-Glo, 24 h. actives 1.8% (n = 410,000); further: nearly all actives have a fitted effect of over 50% in size
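Yeast expressing TDP-43 (pregrown in raffinose, seeded at OD600=0.02 in galactose medium) exposed to compounds 24 hr at 30 deg C. Growth read by BacTiter-Glo luminescence; rescue of toxicity appears as increased signal.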
FUS suppressor – qHTS for Suppressors of FUS Proteinopathy: Primary screen using FUS-linked yeast assay | S. cerevisiae FUS-expressing, growth rescue, OD600, 24 h | Potency, µM (top dose mostly 76.6 µM), most hits filed as activators | actives 0.24% (n = 390,000); further: nearly all actives have a fitted effect of over 55% in size
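Yeast expressing FUS under galactose induction, OD 0.005 in 2% galactose medium; compounds in a dilution series, 24 h at 30C. Growth rescue by absorbance at 600 nm; CP55940 positive control, DMSO negative.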
aSyn rescue – qHTS of alpha-syn Inhibitors. Potency, µM (titrated, usually from 46.1 µM), hits mostly activators. actives 0.14% (n = 370,000). AID 652106, 2013. Yeast expressing alpha-synuclein, growth rescue, BacTiter-Glo, 24 h; further: nearly all actives have a fitted effect of over 65% in size
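Screening used galactose-induced yeast with toxic alpha-synuclein levels, exposed to compound for 24 hr at 30 deg C. Cell growth, read with BacTiter-Glo luminescence, gave the measured signal.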
Abeta yeast res – qHTS for compounds that reverse cellular toxicity of Amyloid beta (A-beta) peptide in yeast: Primary Screen. Potency, µM (doses to about 46.1 µM), usual class: activators. yeast expressing A-beta42, growth rescue, OD600, 48 h; response scale: 0% DMSO, 100% iron-clioquinol control. actives 0.063% (n = 410,000); further: nearly all actives have a fitted effect of over 55% in size
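Yeast growth medium received pinned compounds, then yeast cells expressing toxic A-beta were added; plates incubated at 30 C for 48 hr. Growth read as absorbance at 600 nm, normalized to DMSO and equimolar FeCl3 plus clioquinol controls.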
CCT chaperon mod – High-Throughput Screening for Modulators of Cytosolic Chaperonin Activity | purified chaperonin ATPase assay, HTRF ADP detection, 30 min | activity change, % (concentration not given with the values), hits read low | actives 0.3% (n = 360,000); in the data active means activity change below about -30%
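Nucleotide hydrolysis assay: TRiC at 20–40 nM final (set by batch activity) with 10 uM ATP, 30 min at 37 °C, in presence of 76 uM compound. Detection by competitive ADP HTRF, 30 min ambient.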
MmCpn inh – Inhibitors of TCP-1 ring complex (TRiC) of Methanococcus maripaludis (MmCpn): qHTS. Chaperonin Mm-Cpn (Methanococcus maripaludis). purified Mm-Cpn ATPase, ADP Transcreener TR-FRET. Potency, µM (highest dose often 76.9 µM), most hits filed as inhibitors. actives 0.031% (n = 330,000); further: nearly all actives have a fitted effect of over 80% in size
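Reaction buffer contained 30 mM Tris pH 7.4, 100 mM KCl, 5 mM MgCl2 and 1 mM DTT. Mm-CPN (25 nM final) hydrolysed 10 uM ATP over 30 min at 37°C; ADP was read by HTRF.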
Hits are given with their value; . = inactive; ? = inconclusive; / = no result shown; [ ] = dose if it differs, or a comment. Unless noted, the call rests on the fitted dose curve; in most records, active means well fitted curve in the direction sought with a large enough effect; inconclusive means small, poorly fitted or top-dose-only effect, or another doubt; inactive means no such curve, though single readings can be large; an effect the other way counts as inactive or inconclusive.

SMILES	TDP43 rescue	FUS suppressor	aSyn rescue	Abeta yeast res	CCT chaperon mod	MmCpn inh
COc1ccc(-c2nc(CCNC(=O)c3cccs3)cs2)cc1	?	.	.	.	.	.
N#Cc1cccc(S(=O)(=O)NCCOc2ccccc2F)c1	.	.	.	.	.	.
C[C@H]1[C@@H](NC(=O)C#Cc2ccccc2)CC[C@@]23CCCN2C(=O)CCC[C@@H]13	/	.	/	/	/	/
Cc1ccccc1NC(=S)NCc1ccccc1	.	.	.	.	.	.
Cc1nn2c(-c3ccccc3)nnc2c2ccccc12	18µM	.	?	.	.	.
COc1ccccc1NC(=O)Nc1cccc(C(=O)O)c1	.	.	.	.	-50	.
O=c1cc(N2CCN(c3cccc(Cl)c3Cl)CC2)[nH]c(=O)n1C1CCCCC1	/	.	/	/	/	/
COC(=O)[C@]12C[C@H](CC(=O)NCCCN3CCCC3=O)C(=O)N(CCc3ccc(OC)c(OC)c3)C1=C[C@H](C(C)(C)C)O[C@@H]2C	/	.	/	/	/	/
Cn1cc(/C=C/c2ccnc3ccccc23)c2ccccc21	/	/	.	/	/	/
Cc1ccc(C)c(NC(=O)N2CCc3ccccc3C2)c1	20µM	.	.	.	.	.
O=C(Nc1ccccc1Cl)C1C(c2ccccc2)C1(Cl)Cl (stereo not given)	13µM	.	.	.	.	.
CC(C)CN1C(=O)C[C@@]2(C(=O)N(C)c3ccc(NS(=O)(=O)C4CCCCC4)cc32)C1c1ccccc1 (stereo not given in full)	/	.	/	/	/	/
COc1cnn(-c2ccc(F)cc2)c(=O)c1Br	.	.	.	.	-65.7	.
Cc1ccc(S(=O)(=O)NCC(=O)OCc2ccccc2)cc1	/	.	.	.	.	.
CCOC(=O)[C@@H]1[C@H]2COc3ccc(Br)cc3[C@H]2N2C(=O)N(c3ccc(C)cc3)C(=O)[C@]12C	.	22.4µM	.	.	.	.
O=C(CNC(=O)C(c1ccccc1)c1ccccc1)OCC(=O)c1ccc2ccccc2c1	/	/	.	/	/	/
CCCCN(C)C(=O)c1ccc2c(c1)N(Cc1cccc(F)c1)C(=O)c1ccccc1S2	22µM	?	/	.	/	/
Cc1nnc(SCC(=O)Nc2cc(-c3cc(C)c(C)cc3C)nn2-c2ccccc2)s1	?	25µM	.	.	.	.
CCOC(=O)[C@]12CCCC=C1N(CCC1=CCCCC1)C(=O)[C@H](CC(=O)NCC1CCCCC1)C2	22µM	?	.	.	/	/
COc1ccc(OC)c(NC(=O)NNC(=O)c2cc3occc3[nH]2)c1	.	.	.	.	-68	.
CCc1ccc2oc(C(=O)N(Cc3ccc(N(C)C)cc3)Cc3ccco3)c(C)c2c1	.	.	/	.	/	/
CC(=O)Oc1ccc(/C=C2/CCc3ccccc3C2=O)cc1	11µM	.	.	.	.	.
CCCCC1S/C(=N/N=C/c2ccco2)NC1=O (stereo not given)	.	/	.	.	-42	.
COc1ccc(Cl)cc1Cn1c(C)c(C(=O)N(C)Cc2ccc(F)cc2)sc1=O	22.4µM	.	.	.	.	/
O=C(CSc1nnc2ccc(-c3ccccn3)nn12)Nc1ccc(F)cc1	.	.	.	.	.	/
OC(c1ccc(F)cc1)c1nc(-c2cc3ccccc3o2)cs1 (stereo not given)	25.1µM	.	?	?	.	/
CC(C)C1C(=O)N(Cc2cn(CCC3OCCO3)nn2)CCS(=O)(=O)N1Cc1ccc(-c2ccncc2)cc1 (stereo not given)	.	.	.	.	.	/
COc1ccc(NC(=O)C2Cc3c(-c4cccc(F)c4)ccnc3O2)cc1 (stereo not given)	22.4µM	.	?	.	.	/
COCc1cc(O)c(O)c(O)c1-c1c(COC)cc(O)c(O)c1O	/	/	.	/	/	/
